In PubChem BioAssay one finds inhibition data, which are given here for 40 compounds.

Active and inactive are the calls of the source. How the calls were made is not given here.

In the test the target is Pantothenate synthetase (Mycobacterium tuberculosis (strain ATCC 25618 / H37Rv)) (UniProt P9WIL5). The experiment in a line: Coupled enzyme confirmation of inhibitors against recombinant Mtb PanC (AID 375).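 Further: 0% = full reaction with vehicle and 100% = no enzyme background.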 Particulars: coupled enzyme assay; at 10 µM, stronger effect = higher value.
Sequence of Pantothenate synthetase (Mycobacterium tuberculosis (strain ATCC 25618 / H37Rv)) (P9WIL5 whole entry, looked up): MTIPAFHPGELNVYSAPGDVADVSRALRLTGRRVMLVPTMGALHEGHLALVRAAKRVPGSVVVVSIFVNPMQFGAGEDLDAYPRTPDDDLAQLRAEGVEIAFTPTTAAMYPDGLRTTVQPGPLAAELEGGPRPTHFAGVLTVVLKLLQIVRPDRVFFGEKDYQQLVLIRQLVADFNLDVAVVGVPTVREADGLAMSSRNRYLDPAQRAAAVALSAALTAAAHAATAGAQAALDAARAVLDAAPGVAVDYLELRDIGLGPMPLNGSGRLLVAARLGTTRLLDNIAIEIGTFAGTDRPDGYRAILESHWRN
As usually defined, the inhibition is the share of the control response that was lost under treatment. Take `CCN(Cc1cc2ccccc2[nH]c1=O)S(=O)(=O)c1ccccc1`: the inhibition is 0% (inactive).
`Cc1cccnc1-n1c(CCN2C(=O)c3ccccc3C2=O)nc2ccccc2c1=O`: the inhibition was 9% (inactive).
Then `Cn1c(=O)c2c(nc(N3CCN(c4ccccc4)CC3)n2CCCc2ccccc2)n(C)c1=O`, with 0% (inactive).
Take `COCCn1cc(C(=O)c2ccccc2OCC(=O)Nc2cc(C)on2)cc(C#N)c1=O`: the inhibition was 0% (inactive).
Next, `Cc1ccc(C(=O)OCC(=O)Nc2ccc3c(c2)OCO3)o1`: 4% (inactive); `COc1ccc(CCNC(=O)CSCc2n[nH]c(=O)[nH]2)cc1OC`: 0% (inactive); `Cc1ccc2nc(SC(C)C(=O)N3CCCC3)[nH]c2c1` (stereo not given): 2% (inactive).
Regarding `CCCC1(CCC)NC(=O)NC1=O`, the inhibition was 0% (inactive).
Then `CCCCN=CC1=C(O)C(C(=O)OC)C(C)(C)CC1=O` (stereo not given), with 0% (inactive); and `CCNC(=O)CC1C(=O)N(c2ccc(F)cc2)C(=O)N1CCC(C)C` (stereo not given), with 0% (inactive).
As for `O=C(CCCCCN1C(=O)CCC1=O)NCc1ccccc1`, the inhibition was 11% (inactive).
Then `CCOC(=O)c1c(C)oc2c1c(C(c1ccncc1)N1CCOCC1)c(O)c1ccccc12` (stereo not given), with 0% (inactive); and `Cc1ncc([N+](=O)[O-])n1CC(O)CCl` (stereo not given), with 0% (inactive); and `Cc1ccc(C2c3sc(=O)[nH]c3SC3C(=O)NC(=O)C32)cc1` (stereo not given), with 0% (inactive).
Next, `CC1Cc2nc(SCC(=O)Nc3nccs3)n(C)c(=O)c2S1` (stereo not given): 0% (inactive).
Then `Cn1c(=O)[nH]c(=O)c2c1nc(N1CCCCCC1)n2CCCSc1nc2ccccc2o1`, with 8% (inactive); and `CC(C)[C@H](NC(=O)OC(C)(C)C)c1nnc(SCC(=O)Nc2ccc(Br)cc2)o1`, with 0% (inactive).
Turning to `Cn1c(-c2ccccc2)cnc1SCc1nc2ccccc2c(=O)[nH]1`, the inhibition was 7% (inactive).
On to `O=C(c1cccnc1)N1CCc2ccccc21`, for which the inhibition is 3% (inactive).
Next, `O=C(Nc1cccnc1)c1cccc(NC(=O)c2ccco2)c1`: 0% (inactive).
For the compound `CCN(CC)S(=O)(=O)c1ccc(C(=O)Oc2ccc3c(c2)OCO3)cc1`, the inhibition was 2% (inactive).
Next, `O=C(NCc1ccco1)C1CC(=O)N(c2ccc(F)cc2)C1` (stereo not given): 4% (inactive).
As to `COc1ccc(-n2nc3cc(C)c(N)c(Br)c3n2)cc1`, the inhibition was 0% (inactive).
Then `Cc1ccc(-c2nnc(-c3ccc(Br)cc3)o2)o1`, with 0% (inactive); and `COc1ccc(CN(C(=O)CNC(=O)c2ccco2)C(C(=O)NC2CCCC2)c2ccco2)cc1` (stereo not given), with 5% (inactive).
Next, `COC(=O)c1ccccc1NC(=O)C1CCCCC1C(=O)O` (stereo not given): 0% (inactive); `CN(C)C(=O)CN(C)S(=O)(=O)c1ccc(Cl)cc1`: 0% (inactive); `COc1ccccc1NC(=O)c1cc2n(n1)C(C(F)(F)F)CC(c1ccc3c(c1)OCO3)N2` (stereo not given): 0% (inactive).
Then `COc1ccc(C(CNC(=O)c2cc(C)oc2C)N2CCOCC2)cc1` (stereo not given), with 0% (inactive); and `CC(C)(C)NC(=O)COC(=O)c1ccc(O)cc1`, with 0% (inactive).
In the case of `Cn1c(=O)c2ncn(CC(=O)NCCOc3ccc(C(C)(C)C)cc3)c2n(C)c1=O`, the inhibition is 0% (inactive).
Then `CCCc1ccc(S(=O)(=O)NCCc2ccncc2)cc1`, with 0% (inactive).
In the case of `COc1cc2c(cc1OC)CN(CC(=O)Nc1cccc(C)c1)CC2`, the inhibition is 11% (inactive).
Then `COc1ccc(NC2c3ncccc3C(=O)N2Cc2ccccc2)c(OC)c1` (stereo not given), with 0% (inactive).
Next, `Cc1ccc(-n2nc(C(=O)N3CCN(C)CC3)c3c4ccccc4n(C)c3c2=O)cc1`: 0% (inactive); `CC1CCCC(C)N1C(=O)COC(=O)c1ccc[nH]c1=O` (stereo not given): 0% (inactive).
Next, `O=C(NCc1ccc2c(c1)OCO2)C1CCC(CNS(=O)(=O)c2ccccc2)CC1` (stereo not given): 0% (inactive); `O=C(OCc1cc2ccccc2[nH]c1=O)c1ccncc1`: 7% (inactive).
Consider `CCOCCCNS(=O)(=O)c1ccc2c(c1)oc(=O)n2CC(=O)OCC`, for which the inhibition is 8% (inactive).
Next, `O=C(C1CCC(CNc2c(N3CCCCC3)c(=O)c2=O)CC1)N1CCc2ccccc2C1` (stereo not given): 0% (inactive).
